These results are taken from PubChem BioAssay (NCATS).

The structures appear in SMILES notation. The source made the active and inactive calls. Unless noted, the call rests on the fitted dose curve; in most records, active means well fitted curve in the direction sought with a large enough effect; inactive means no such curve, though single readings can be large or run the other way.

One test is described as follows: qHTS Assay for Identification of Small Molecule Antagonists for NFkB Signaling Pathway. (AID 624479; calls by dose curve;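 further: pathway stimulated with TNF alpha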; further: potency means the concentration at half of the fitted maximal effect). Particulars: NFkB pathway reporter cell assay, antagonist mode; series mostly up to 38.3 µM. For orientation: Quantitative high-throughput screening tests each substance at several concentrations.
For `Nc1ccc(-c2ccc3ncc4ccc(=O)n(-c5cccc(C(F)(F)F)c5)c4c3c2)cn1`, the Potency was 4.73 µM (active).

Regarding `CNC(=O)c1cc(Oc2ccc(NC(=O)Nc3ccc(Cl)c(C(F)(F)F)c3)c(F)c2)ccn1`, the Potency was 5.95 µM (active).

In the case of `O=C1CN2Cc3c(ccc(Cl)c3Cl)N=C2N1`, the Potency entry was “inactive”.

Consider `CCC(=O)N1CCN(c2ccc(-n3c(=O)ccc4cnc5ccc(-c6cnc7ccccc7c6)cc5c43)cc2C(F)(F)F)CC1`, for which the Potency was 5.3 µM (active).

As to `O=C(O)c1ccc(O)c2ncc(N3CCOCC3)cc12`, the Potency entry is “inactive”.

In the case of `O=C1C(CCC(O)c2ccc(F)cc2)C(c2ccc(O)cc2)N1c1ccc(F)cc1` (configuration not stated), the Potency entry is “inactive”.

In the case of `Cc1nn(Cc2ccccc2Cl)c(C)c1CN(C)CC(O)COc1ccc(Cl)cc1` (configuration not stated), the Potency entry is “inactive”.

As to `CCNC(=O)c1noc(-c2cc(C(C)C)c(O)cc2O)c1-c1ccc(CN2CCOCC2)cc1`, the Potency was 0.0009 µM (active).

Take `COc1c(C)cnc(Cn2cnc3c(Cl)nc(N)nc32)c1C`: the Potency is 0.0211 µM (active).

In the case of `CCCCn1c(=O)n(Cc2ccccc2F)c(=O)c2[nH]c(Cc3ccc(NC(C)=O)cc3)nc21`, the Potency was 6.68 µM (active).

Turning to `CC(C)Oc1cc(Nc2nc(N[C@@H](C)c3ccc(F)cn3)ncc2Cl)[nH]n1`, the Potency is 14.9 µM (active).

As for `C[C@@H](O[C@H]1OCCN(Cc2n[nH]c(=O)[nH]2)[C@@H]1c1ccc(F)cc1)c1cc(C(F)(F)F)cc(C(F)(F)F)c1`, the Potency was 23.7 µM (active).

Turning to `CC(C)C[C@@H](C(=O)N[C@H](C(=O)OC1CCCC1)c1ccccc1)[C@H](O)C(=O)NO`, the Potency entry was “inactive”.

As for `COc1cc2nccc(Oc3ccc(NC(=O)Nc4cc(C)on4)c(Cl)c3)c2cc1OC`, the Potency is 16.8 µM (active).

As to `COc1cccc(OC)c1-c1cc(C(=O)NC2(C(=O)O)C3CC4CC(C3)CC2C4)nn1-c1ccnc2cc(Cl)ccc12` (configuration not stated), the Potency was 16.8 µM (active).

With `COc1ccc2c(c1)CC[C@H]1[C@@H]2CC[C@]2(C)[C@@H](NCCCCCCN3C(=O)C=CC3=O)CC[C@H]12`, the Potency entry is “inactive”.

`COc1cc2c(cc1OC)CC(=O)N(CCCN(C)C[C@H]1Cc3cc(OC)c(OC)cc31)CC2`: the Potency entry was “inactive”.

The next test in a line: Cell Proliferation Assay against the TMD8 Cell Line (AID 651645).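 Further: cells exposed to compound for 48 h before reading.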 Particulars: TMD8 DLBCL cell line proliferation/viability; at 46.1 µM (top of the series). In short, it runs like this: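 Viability by CellTiter-Glo after 48 h compound exposure of 500 log-phase TMD8 cells per well (RPMI, 5% FBS). Percent activity scaled between DMSO (100%) and 9.2 uM final bortezomib (0%).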
For the compound `Nc1ccc(-c2ccc3ncc4ccc(=O)n(-c5cccc(C(F)(F)F)c5)c4c3c2)cn1`, the viability (% of control) worked out at 9.02%.

As for `CNC(=O)c1cc(Oc2ccc(NC(=O)Nc3ccc(Cl)c(C(F)(F)F)c3)c(F)c2)ccn1`, the viability (% of control) stood at 3.02%.

On to `CCC(=O)N1CCN(c2ccc(-n3c(=O)ccc4cnc5ccc(-c6cnc7ccccc7c6)cc5c43)cc2C(F)(F)F)CC1`, for which the viability (% of control) worked out at 3.32%.

On to `O=C(O)c1ccc(O)c2ncc(N3CCOCC3)cc12`, for which the viability (% of control) came to 77.1%.

As for `O=C1C(CCC(O)c2ccc(F)cc2)C(c2ccc(O)cc2)N1c1ccc(F)cc1` (configuration not stated), the viability (% of control) turned out to be 87.2%.

Take `Cc1nn(Cc2ccccc2Cl)c(C)c1CN(C)CC(O)COc1ccc(Cl)cc1` (configuration not stated): the viability (% of control) worked out at 9.51%.

`CCNC(=O)c1noc(-c2cc(C(C)C)c(O)cc2O)c1-c1ccc(CN2CCOCC2)cc1`: the viability (% of control) came to 7.59%.

On to `COc1c(C)cnc(Cn2cnc3c(Cl)nc(N)nc32)c1C`, for which the viability (% of control) worked out at 13.8%.

With `CCCCn1c(=O)n(Cc2ccccc2F)c(=O)c2[nH]c(Cc3ccc(NC(C)=O)cc3)nc21`, the viability (% of control) came out at 5.19%.

As to `CC(C)Oc1cc(Nc2nc(N[C@@H](C)c3ccc(F)cn3)ncc2Cl)[nH]n1`, the viability (% of control) amounted to 0.843%.

Take `CC(C)C[C@@H](C(=O)N[C@H](C(=O)OC1CCCC1)c1ccccc1)[C@H](O)C(=O)NO`: the viability (% of control) is 4.45%.

Consider `COc1cc2nccc(Oc3ccc(NC(=O)Nc4cc(C)on4)c(Cl)c3)c2cc1OC`, for which the viability (% of control) came out at 6.06%.

Turning to `COc1cccc(OC)c1-c1cc(C(=O)NC2(C(=O)O)C3CC4CC(C3)CC2C4)nn1-c1ccnc2cc(Cl)ccc12` (configuration not stated), the viability (% of control) turned out to be 69%.

On to `COc1ccc2c(c1)CC[C@H]1[C@@H]2CC[C@]2(C)[C@@H](NCCCCCCN3C(=O)C=CC3=O)CC[C@H]12`, for which the viability (% of control) worked out at 15.9%.

Turning to `COc1cc2c(cc1OC)CC(=O)N(CCCN(C)C[C@H]1Cc3cc(OC)c(OC)cc31)CC2`, the viability (% of control) was 108%.

The next test is described as follows: Cell Proliferation Assay against the HBL1 Cell Line (AID 651646).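 Further: cells exposed to compound for 48 h before reading.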 Particulars: HBL1 DLBCL cells; at 46.1 µM (top of the series). Put shortly:
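HBL1, 500 cells/well, RPMI no phenol red + 5% FBS; cpd pinned, 48 h 37C/5% CO2; CellTiter-Glo, 15 min RT, luminescence. % activity: DMSO = 100%, bortezomib 9.2 uM final = 0%.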
`Nc1ccc(-c2ccc3ncc4ccc(=O)n(-c5cccc(C(F)(F)F)c5)c4c3c2)cn1`: the viability, percent of control came to 8.06%.

In the case of `CNC(=O)c1cc(Oc2ccc(NC(=O)Nc3ccc(Cl)c(C(F)(F)F)c3)c(F)c2)ccn1`, the viability, percent of control stood at 4.87%.

In the case of `CCC(=O)N1CCN(c2ccc(-n3c(=O)ccc4cnc5ccc(-c6cnc7ccccc7c6)cc5c43)cc2C(F)(F)F)CC1`, the viability, percent of control was found to be 4.82%.

With `O=C(O)c1ccc(O)c2ncc(N3CCOCC3)cc12`, the viability, percent of control was found to be 74%.

On to `O=C1C(CCC(O)c2ccc(F)cc2)C(c2ccc(O)cc2)N1c1ccc(F)cc1` (configuration not stated), for which the viability, percent of control came out at 68%.

As to `Cc1nn(Cc2ccccc2Cl)c(C)c1CN(C)CC(O)COc1ccc(Cl)cc1` (configuration not stated), the viability, percent of control was 2.62%.

Turning to `CCNC(=O)c1noc(-c2cc(C(C)C)c(O)cc2O)c1-c1ccc(CN2CCOCC2)cc1`, the viability, percent of control amounted to 47.2%.

On to `COc1c(C)cnc(Cn2cnc3c(Cl)nc(N)nc32)c1C`, for which the viability, percent of control came to 59.9%.

With `CCCCn1c(=O)n(Cc2ccccc2F)c(=O)c2[nH]c(Cc3ccc(NC(C)=O)cc3)nc21`, the viability, percent of control turned out to be 4.28%.

As to `CC(C)Oc1cc(Nc2nc(N[C@@H](C)c3ccc(F)cn3)ncc2Cl)[nH]n1`, the viability, percent of control turned out to be 13.4%.

On to `CC(C)C[C@@H](C(=O)N[C@H](C(=O)OC1CCCC1)c1ccccc1)[C@H](O)C(=O)NO`, for which the viability, percent of control was 6.68%.

Take `COc1cc2nccc(Oc3ccc(NC(=O)Nc4cc(C)on4)c(Cl)c3)c2cc1OC`: the viability, percent of control is 26.7%.

As to `COc1cccc(OC)c1-c1cc(C(=O)NC2(C(=O)O)C3CC4CC(C3)CC2C4)nn1-c1ccnc2cc(Cl)ccc12` (configuration not stated), the viability, percent of control came to 3.08%.

Consider `COc1ccc2c(c1)CC[C@H]1[C@@H]2CC[C@]2(C)[C@@H](NCCCCCCN3C(=O)C=CC3=O)CC[C@H]12`, for which the viability, percent of control stood at 33.1%.

`COc1cc2c(cc1OC)CC(=O)N(CCCN(C)C[C@H]1Cc3cc(OC)c(OC)cc31)CC2`: the viability, percent of control worked out at 122%.
